Data: PubChem BioAssay (NCATS)
Records with an inconclusive call do not appear. Values without a mark were called inactive. Active and inactive are the calls of the source. Calls follow the shape of the dose curve; as a rule, active = well fitted curve in the direction sought with a large enough effect; inconclusive = small, poorly fitted or top-dose-only effect, or another doubt; inactive = no such curve, though single readings can be large; an effect the other way counts as inactive or inconclusive.

assay: Primary redox qHTS assay for identification of artifact compounds. (AID 1845223); conditions: Amplex Red/HRP redox cycling with DTT, fluorescence; series mostly up to 53.8 µM; redox activity (% of DA3003): at the top concentration;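 also: 0% = DMSO and 100% = reference compound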
In short: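 Amplex Red (25 uM) and HRP (250 mU/mL) in HBSS, with compounds for 15 min, then 250 uM DTT for 30 min, room temperature, dark. Fluorescence 525/598 nm read; normalized to DMSO and 10 uM DA3003; Hill fit.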

SMILES | redox activity (% of DA3003) | outcome
C[C@@H]1CCO[C@H]2Cn3cc(C(=O)NCc4ccc(F)cc4F)c(=O)c(O)c3C(=O)N12 | 10.7% | –
COC(=O)N1CCN(Cc2cccc(NC(=O)Nc3ccc(C)nc3)c2F)CC1 | 12.1% | –
CCN1C[C@H](C)n2c(c(O)c3c(=O)n(Cc4ccc(F)c(Cl)c4)nc(C(=O)NC)c32)C1=O | – | inactive
CNC(=O)c1cc(Oc2ccc(NC(=O)Nc3ccc(Cl)c(C(F)(F)F)c3)c(F)c2)ccn1 | -2.34% | –
C[C@@]1(c2cc(-c3cncnc3)c(F)cc2F)CCSC(N)=N1 | -4.64% [at 25.6 µM] | –
Cc1ccccc1C(=O)c1ccc(Nc2ccc(Br)cc2N)cc1Cl | -4.42% | –

assay: Quantitative High-Throughput drug screen in 47 multiple myeloma cell lines against the NCATS MIPE library collection: FR4_PLB cell viability assay (AID 1918924; also: nearly all actives have a fitted effect of over 35% in size; also: potency is read from the fitted curve at half-maximal effect;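 as to viability (% of DMSO control): 100% = DMSO-treated cells and 0% = wells with media only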); conditions: FR4_PLB myeloma cells viability, CellTiter-Glo ATP, 48 h; series mostly up to 45.8 µM; viability (% of DMSO control): at the top concentration
In short: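 Inhibition of cell viability is measured here. Each line was plated at 500 cells per well, treated with MIPE 4.0 drugs, kept 48 hours at 37C, then assayed for ATP content by CellTiter-Glo luminescence.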

SMILES | Potency | viability (% of DMSO control) [%]
C[C@@H](NC(=O)c1ncnc(N)c1Cl)c1ncc(C(=O)Nc2cc(C(F)(F)F)c(Cl)cn2)s1 | 14.8 µM (active) | –
CC(C)=CCCC(C)=CCCC(C)=CCCC(C)=CCCC(C)=CCCC(C)=CCCC(C)=CCCC(C)=CCCC(C)=CCO | – | 107
CC(=O)OCC(=O)[C@@]12OC(C)(C)O[C@H]1C[C@H]1[C@@H]3C[C@H](F)C4=CC(=O)C=C[C@]4(C)[C@@]3(F)[C@@H](O)C[C@@]12C | – | 99.1
CCCCCOC(=O)Nc1nc(=O)n([C@@H]2O[C@H](C)[C@@H](O)C2O)cc1F (some centres not stated) | – | 97.8
CCOC(=O)[C@H](CCc1ccccc1)N[C@@H](C)C(=O)N1CCCC1C(=O)O (some centres not stated) | – | 104
CCCCC(F)(F)[C@@]1(O)CC[C@H]2[C@H](CC(=O)[C@@H]2CCCCCCC(=O)O)O1 | – | 131
CC1(C)CC(=O)c2c(C(F)(F)F)nn(-c3ccc(C(N)=O)c(NC4CCC(O)CC4)c3)c2C1 (configuration not stated) | 0.059 µM (active) | –
CCN(CC)CCCCNc1nc2cc(Cl)c(Cl)cc2nc1-c1ccc(-c2cccs2)s1 | 10.5 µM (active) | –
COc1cc(CNC(=O)CCCCC=CC(C)C)ccc1O | – | 111
Cc1cn([C@@H]2C[C@@H](O)[C@H](CO)O2)c(=O)[nH]c1=O | – | 138
Cc1cccc(-c2[nH]c(C(C)(C)C)nc2-c2ccc3c(c2)OCO3)n1 | 29.6 µM (active) | –
CCCCC[C@H](O)C=C[C@H]1[C@H](O)CC(=O)[C@H]1CCCCCCC(=O)O | – | 114
C[C@@H](O)[C@H]1C(=O)N2C(C(=O)OCOC(=O)C(C)(C)C)=C(SC3CN(C4=NCCS4)C3)[C@H](C)[C@H]12 | – | 94.1
N#CC(c1ccnc(NCCc2cccnc2)n1)c1nc2ccccc2s1 (configuration not stated) | 20.9 µM (active) | –
CC1(C)OC2CC3C4CC(F)C5=CC(=O)C=CC5(C)C4C(O)CC3(C)[C@]2(C(=O)CO)O1 (some centres not stated) | – | 111
C[C@@H]1CCO[C@H]2Cn3cc(C(=O)NCc4ccc(F)cc4F)c(=O)c(O)c3C(=O)N12 | 37.2 µM (active) | –
CNC(=O)c1cc(Oc2ccc(NC(=O)Nc3ccc(Cl)c(C(F)(F)F)c3)c(F)c2)ccn1 | 23.5 µM (active) | –
CC[C@H](C)C(=O)O[C@H]1C[C@H](O)C=C2C=C[C@H](C)[C@H](CC[C@@H](O)C[C@@H](O)CC(=O)O)[C@H]21 | – | 108
CN1CC(=O)N2C(Cc3c([nH]c4ccccc34)[C@H]2c2ccc3c(c2)OCO3)C1=O (some centres not stated) | – | 105
Cc1ccccc1C(=O)c1ccc(Nc2ccc(Br)cc2N)cc1Cl | 6.62 µM (active) | –
COc1cc2ncn(-c3cc(OCc4ccccc4S(C)(=O)=O)c(C#N)s3)c2cc1OC | – | 121
